What is called inhibition is the drop in the measured response relative to a control, in per cent.

In all, about 5,600 compounds went through this assay and about 390 (7%) showed an effect of 50% or more. The sample as a whole holds a higher share of strong results than the screen did. Positions of bridges follow the written chain, without caps; N, C: chain ends. Non-standard residues stand in square brackets, D forms with d. Residues, ends and D or L forms follow the SMILES beside them. hArg = N=C(N)NCCCC[C@H](N)C(=O)O; Mpa = O=C(O)CCS

The target in the test is T1, Protein deacetylase HDAC6 (Homo sapiens) (UniProt Q9UBN7).
T1 sequence (whole entry): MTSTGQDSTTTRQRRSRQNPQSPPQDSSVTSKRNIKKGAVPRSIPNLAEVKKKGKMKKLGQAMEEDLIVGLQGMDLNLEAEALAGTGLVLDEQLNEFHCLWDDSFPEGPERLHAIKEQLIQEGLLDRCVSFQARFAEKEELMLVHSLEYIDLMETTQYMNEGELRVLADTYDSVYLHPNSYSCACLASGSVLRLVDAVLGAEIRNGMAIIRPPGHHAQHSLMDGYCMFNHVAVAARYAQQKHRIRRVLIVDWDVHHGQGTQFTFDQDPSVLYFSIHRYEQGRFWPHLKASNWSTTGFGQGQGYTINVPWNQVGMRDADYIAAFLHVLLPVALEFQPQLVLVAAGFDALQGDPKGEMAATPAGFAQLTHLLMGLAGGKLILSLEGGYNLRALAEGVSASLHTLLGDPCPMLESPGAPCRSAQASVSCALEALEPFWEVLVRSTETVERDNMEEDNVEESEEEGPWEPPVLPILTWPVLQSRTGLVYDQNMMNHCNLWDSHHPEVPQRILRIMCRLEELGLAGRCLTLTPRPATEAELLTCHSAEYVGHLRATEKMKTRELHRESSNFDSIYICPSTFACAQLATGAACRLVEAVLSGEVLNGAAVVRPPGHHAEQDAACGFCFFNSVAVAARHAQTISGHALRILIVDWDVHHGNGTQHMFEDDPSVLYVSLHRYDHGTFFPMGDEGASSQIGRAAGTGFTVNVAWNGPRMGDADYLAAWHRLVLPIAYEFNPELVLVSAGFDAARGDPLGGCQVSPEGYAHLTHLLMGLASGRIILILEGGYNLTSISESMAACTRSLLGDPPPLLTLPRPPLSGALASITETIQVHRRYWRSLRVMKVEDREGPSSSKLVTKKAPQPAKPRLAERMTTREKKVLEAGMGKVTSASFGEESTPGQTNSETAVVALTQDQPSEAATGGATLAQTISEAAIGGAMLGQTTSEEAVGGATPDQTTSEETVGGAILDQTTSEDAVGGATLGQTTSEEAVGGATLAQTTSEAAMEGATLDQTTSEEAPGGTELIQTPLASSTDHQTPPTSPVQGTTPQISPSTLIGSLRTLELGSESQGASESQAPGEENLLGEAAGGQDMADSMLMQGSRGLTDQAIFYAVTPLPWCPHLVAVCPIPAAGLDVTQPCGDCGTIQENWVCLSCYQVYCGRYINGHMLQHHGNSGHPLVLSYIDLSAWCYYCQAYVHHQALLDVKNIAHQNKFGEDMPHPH
Particulars: at 10 µM.
`CCOc1ccccc1OCC1CNCCO1` (centres undefined): the inhibition came out at -0.93%. With `O=C(O)[C@H]1C[C@@H](CP(=O)(O)O)CCN1`, the inhibition came out at 7.25%.

As to `Cc1cc(Cn2nnc3c(-c4ccco4)nc(N)nc32)ccc1N`, the inhibition was found to be -1.08%. For `NC(=O)c1ccc2[nH]ccc2c1`, the inhibition was found to be 11.2%. With `COc1ccccc1N1CCN(CCCCN2C(=O)c3ccccc3C2=O)CC1` the figure was 0.28%; with `COC(=O)N1CCN(Cc2cccc(NC(=O)Nc3ccc(C)nc3)c2F)CC1`, 57.5%; with `Cc1ccc2c(c1CCC(=O)O)CC[C@@H](NS(=O)(=O)c1ccc(Cl)cc1)C2`, -3.38%. Take `COc1oc(=O)c2cc(N)ccc2c1Cl`: the inhibition is 22.8%. As for `COc1ccc2nc(NC(=O)Nc3ccccc3)sc2c1`, the inhibition was 109%. In the case of `Nc1cc(Cl)c(N=C2NCCN2)c(Cl)c1`, the inhibition came to 15.3%. `O=C(NC1CCC1)c1ccc(C#Cc2cccc(F)c2)nc1`: the inhibition was determined as 53.6%.

For the compound `Cn1cc(CCn2cnc(-c3cnn(C)c3)c2-c2ccc(C#N)cc2)cn1`, the inhibition was 15%.

As to `COC(=O)Nc1ccc(-c2nc(N3CCOCC3)c3cnn(C4CCN(C(=O)OC)CC4)c3n2)cc1`, the inhibition is 21.1%. Take `CC1=C(/C=C/C(C)=C/C=C/C(C)CC=O)C(C)(C)CCC1` (centres undefined): the inhibition was 0.68%. With `O=S(=O)(NC1CCNCC1)c1cc(S(=O)(=O)c2ccccc2)ccc1C(F)(F)F` the figure was -7.14%; with `CC[C@@]1(O)C(=O)OCc2c1cc1n(c2=O)Cc2c-1nc1cc(F)c(C)c3c1c2[C@@H](N)CC3`, 45.5%. For the compound `c1ccc2c(Cc3c[nH]c4ccccc34)c[nH]c2c1`, the inhibition was determined as 71.8%. Regarding `Cc1ccc(-c2ncn(-c3ccc(Nc4nccc(-c5cccc(N6CCOCC6)c5)n4)cc3)n2)cn1`, the inhibition was 0.35%. The value for `Cn1cnc([N+](=O)[O-])c1Sc1ncnc2[nH]cnc12` was 12.8%. For the compound `C#CCN[C@@H]1CCc2ccccc21`, the inhibition was 54%.

Consider `C#CC1(O)CC[C@H]2[C@@H]3CCC4=CC(=O)CC[C@@H]4[C@H]3CC[C@@]21CC` (some centres undefined), for which the inhibition is 41%. Take `NCC(O)(CS(=O)(=O)O)c1ccc(Cl)cc1` (centres undefined): the inhibition was -2.67%. In the case of `Cc1cc(-c2nncc3c(C(C)(C)C)c(OCc4ncnn4C)nn23)no1`, the inhibition is -0.39%. As to `CCC(=O)OCC(=O)C1(OC(=O)CC)C(C)CC2C3CCC4=CC(=O)C=CC4(C)C3(Cl)C(O)CC21C` (centres undefined), the inhibition was determined as 5.48%. Regarding `O=C(Cn1ccnc1[N+](=O)[O-])NCc1ccccc1`, the inhibition was 32.3%. Regarding `CCCN(C/C=C/I)C1CCc2cccc(O)c2C1` (centres undefined), the inhibition was 14.4%. Turning to `O=C(O)CCC/C=C\CC1C(O)CC(O)C1/C=C/C(O)COc1cccc(Cl)c1` (racemic), the inhibition was 7.35%.

On to `O=c1[nH]cnc2nc[nH]c12`, for which the inhibition stood at 57.8%. In the case of `O=C1c2c(O)cc(O)cc2O[C@H](c2cc(O)c(O)c(O)c2)[C@H]1O`, the inhibition stood at -0.55%. On to `Cn1nc(-c2cccc(F)c2)n(C)c1=S`, for which the inhibition turned out to be 17.9%. For the compound `N=C(N)NN=C1C=CC(=NNC(N)=S)C=C1`, the inhibition is 8.3%. With `CCn1c2ccccc2c2cc(CNC)ccc21` the figure was -7.52%. Regarding `O=C1C(Cl)=C(N2CCOCC2)C(=O)N1c1ccc(Cl)c(Cl)c1`, the inhibition came out at 86%.

On to `N#C/C(=C\c1ccc(O)c(O)c1)C(=O)Nc1ccccc1`, for which the inhibition came out at 89%. `O=C(O)c1cc(O)c2c(Cl)cc(Cl)cc2n1`: the inhibition came to 6.69%. Consider `CCCCCN1CCC(C(N)=O)CC1`, for which the inhibition amounted to 3.67%.

On to `Cc1noc(-c2ccc(-c3ccc(CC(=O)O)cc3)cc2)c1NC(=O)O[C@H](C)c1ccccc1`, for which the inhibition was 15.4%. Turning to `COc1cccc(CCc2ccccc2OCC(CN(C)C)OC(=O)CCC(=O)O)c1` (centres undefined), the inhibition was -7%. As for `Cc1ncc(-c2csc(N=C(N)N)n2)[nH]1`, the inhibition is 3.96%. `Cn1cc(-c2cnc3ccc4ccc(CS(=O)(=O)NCc5ccccn5)cc4c(=O)c3c2)cn1`: the inhibition was -2.81%. The value for `COc1ccc(Nc2ncnc3ccc(OC)cc23)cc1` was 27.1%; that for `O=C1CNC(=O)CN1` was 16.6%; that for `Clc1cccc(Cl)c1CSc1nnc(-c2cnccn2)s1` was 65.2%. For `N=C(N)NCCCC[C@@H]1NC(=O)CCSSC[C@@H](C(N)=O)NC(=O)[C@@H]2CCCN2C(=O)[C@H](Cc2c[nH]c3ccccc23)NC(=O)[C@H](CC(=O)O)NC(=O)CNC1=O` ([Mpa][hArg]GDWPC-NH2; disulfide 1-7), the inhibition is 6.3%.

With `COC(=O)C1=C(C)NC(C)=C(C(=O)O[C@@H]2CCCN(Cc3ccccc3)C2)[C@@H]1c1cccc([N+](=O)[O-])c1`, the inhibition came to 16.7%. As for `Oc1cccc(-c2c3nc(c(-c4cccc(O)c4)c4ccc([nH]4)c(-c4cccc(O)c4)c4nc(c(-c5cccc(O)c5)c5ccc2[nH]5)CC4)C=C3)c1`, the inhibition is 36.9%. Regarding `Cc1c(F)cc(C(=O)NC2CC2)cc1-c1ccc(C(=O)NCC(C)(C)C)cn1`, the inhibition was determined as -6.14%. Regarding `N=C(N)NC(=N)N1CCOCC1`, the inhibition was -0.5%. With `C[C@@H](c1nc(-c2ccc(C#N)cc2)cs1)[C@](O)(Cn1cncn1)c1cc(F)ccc1F`, the inhibition was 13.7%.

Source of the values: ChEMBL document CHEMBL4808148, “HDAC6 screening dataset using tau-based substrate in an enzymatic assay yields selective inhibitors and activators” (2021).
